# Experimental data reported in publication PMC7862700, “An all-to-all approach to the identification of sequence-specific readers for epigenetic DNA modifications on cytosine”.
# Columns and labels:
# Experiment in all cases: DAPPL (digital affinity profiling via proximity ligation, sequencing); 10 mM Tris-HCl pH 7.5, 50 mM NaCl, 1 mM DTT, 4% glycerol, room temperature, 30 min; GST-TFs on glutathione beads, 16-mer random dsDNA library, 0.1% formaldehyde crosslink after washing; high values mean tight binding
# [1] = biological target: T1, FLI1 (Homo sapiens, UniProt Q01543 1-452); conditions: protein: recombinant; tags: N-terminal GST; dsDNA, one strand shown
# T1 sequence: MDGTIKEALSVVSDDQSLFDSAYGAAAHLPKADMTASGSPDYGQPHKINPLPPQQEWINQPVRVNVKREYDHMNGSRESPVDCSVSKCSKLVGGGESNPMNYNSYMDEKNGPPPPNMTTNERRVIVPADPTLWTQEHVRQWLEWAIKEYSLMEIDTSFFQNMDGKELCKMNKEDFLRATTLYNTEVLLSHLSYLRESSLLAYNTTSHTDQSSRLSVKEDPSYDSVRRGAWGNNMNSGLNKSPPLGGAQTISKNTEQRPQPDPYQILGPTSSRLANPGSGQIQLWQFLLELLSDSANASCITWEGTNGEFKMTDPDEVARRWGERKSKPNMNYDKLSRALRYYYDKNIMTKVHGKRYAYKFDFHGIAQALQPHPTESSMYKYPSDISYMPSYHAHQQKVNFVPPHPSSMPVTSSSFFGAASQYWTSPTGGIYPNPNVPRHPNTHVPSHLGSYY
# Outline: (§1)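 A tag-only sample was pooled with DNA-barcoded human transcription factors that had been expressed in yeast as GST fusions and captured on glutathione beads. The pools were incubated for 30 min at room temperature with 200 nmole of a random double-stranded 16-mer DNA library in Tris/NaCl/DTT/glycerol buffer, then washed, crosslinked with 0.1% formaldehyde, proximity-ligated (BsaI/T4 ligase, 1 h, 37 °C), PCR-amplified and sequenced on an Illumina NextSeq500. Binding signal is each hexamer's read frequency for a factor divided by its frequency for the tag-only sample.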
# [2] = biological target: T2, ELK1 (Homo sapiens, UniProt P19419 1-428); conditions: protein: recombinant; tags: N-terminal GST; dsDNA, one strand shown
# T2 sequence: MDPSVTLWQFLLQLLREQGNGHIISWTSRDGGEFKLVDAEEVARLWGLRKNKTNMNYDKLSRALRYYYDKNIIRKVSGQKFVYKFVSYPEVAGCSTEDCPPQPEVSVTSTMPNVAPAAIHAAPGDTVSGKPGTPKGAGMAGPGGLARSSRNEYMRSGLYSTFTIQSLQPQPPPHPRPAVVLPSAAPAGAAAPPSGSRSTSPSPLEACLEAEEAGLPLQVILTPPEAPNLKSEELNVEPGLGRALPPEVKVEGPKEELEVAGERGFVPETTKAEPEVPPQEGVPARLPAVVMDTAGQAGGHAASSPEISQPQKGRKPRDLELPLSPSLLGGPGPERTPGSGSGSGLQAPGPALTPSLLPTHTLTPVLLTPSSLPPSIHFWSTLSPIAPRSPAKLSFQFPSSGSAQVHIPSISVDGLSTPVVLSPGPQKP
# Outline: as §1
# [3] = biological target: T3, GABPA (Homo sapiens, UniProt Q06546 1-454); conditions: protein: recombinant; tags: N-terminal GST; dsDNA, one strand shown
# T3 sequence: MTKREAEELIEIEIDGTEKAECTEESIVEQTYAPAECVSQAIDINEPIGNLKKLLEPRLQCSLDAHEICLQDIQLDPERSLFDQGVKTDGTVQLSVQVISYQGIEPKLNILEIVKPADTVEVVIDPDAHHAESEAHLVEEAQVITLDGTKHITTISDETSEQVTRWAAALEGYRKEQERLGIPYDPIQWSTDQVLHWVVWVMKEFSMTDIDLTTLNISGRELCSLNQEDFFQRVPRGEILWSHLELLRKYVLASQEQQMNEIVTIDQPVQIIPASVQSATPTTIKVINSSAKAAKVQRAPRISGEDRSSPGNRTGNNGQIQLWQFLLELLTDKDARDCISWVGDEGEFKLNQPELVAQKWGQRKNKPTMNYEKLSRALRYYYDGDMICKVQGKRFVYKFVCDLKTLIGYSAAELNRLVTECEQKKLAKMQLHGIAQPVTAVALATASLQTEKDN
# Outline: as §1
# [4] = biological target: T4, ERG (Homo sapiens, UniProt P11308 1-479); conditions: protein: recombinant; tags: N-terminal GST; dsDNA, one strand shown
# T4 sequence: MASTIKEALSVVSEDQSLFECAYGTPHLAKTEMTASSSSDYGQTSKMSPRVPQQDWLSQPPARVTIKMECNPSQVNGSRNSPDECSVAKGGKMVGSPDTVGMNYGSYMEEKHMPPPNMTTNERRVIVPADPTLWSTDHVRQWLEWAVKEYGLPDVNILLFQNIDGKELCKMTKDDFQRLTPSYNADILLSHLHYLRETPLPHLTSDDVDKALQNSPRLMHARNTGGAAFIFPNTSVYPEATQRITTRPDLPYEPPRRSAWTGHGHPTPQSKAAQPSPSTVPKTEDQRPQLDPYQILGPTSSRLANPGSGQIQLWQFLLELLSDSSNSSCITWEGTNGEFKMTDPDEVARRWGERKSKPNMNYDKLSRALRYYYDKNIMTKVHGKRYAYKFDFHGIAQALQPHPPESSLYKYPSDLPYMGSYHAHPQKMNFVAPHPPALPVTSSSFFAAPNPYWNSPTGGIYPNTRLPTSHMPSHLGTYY
# Outline: as §1
# [5] = biological target: ELF1 (Homo sapiens, UniProt P32519 1-619); conditions: protein: recombinant; tags: N-terminal GST; dsDNA, one strand shown
# ELF1, sequence (P32519 whole entry): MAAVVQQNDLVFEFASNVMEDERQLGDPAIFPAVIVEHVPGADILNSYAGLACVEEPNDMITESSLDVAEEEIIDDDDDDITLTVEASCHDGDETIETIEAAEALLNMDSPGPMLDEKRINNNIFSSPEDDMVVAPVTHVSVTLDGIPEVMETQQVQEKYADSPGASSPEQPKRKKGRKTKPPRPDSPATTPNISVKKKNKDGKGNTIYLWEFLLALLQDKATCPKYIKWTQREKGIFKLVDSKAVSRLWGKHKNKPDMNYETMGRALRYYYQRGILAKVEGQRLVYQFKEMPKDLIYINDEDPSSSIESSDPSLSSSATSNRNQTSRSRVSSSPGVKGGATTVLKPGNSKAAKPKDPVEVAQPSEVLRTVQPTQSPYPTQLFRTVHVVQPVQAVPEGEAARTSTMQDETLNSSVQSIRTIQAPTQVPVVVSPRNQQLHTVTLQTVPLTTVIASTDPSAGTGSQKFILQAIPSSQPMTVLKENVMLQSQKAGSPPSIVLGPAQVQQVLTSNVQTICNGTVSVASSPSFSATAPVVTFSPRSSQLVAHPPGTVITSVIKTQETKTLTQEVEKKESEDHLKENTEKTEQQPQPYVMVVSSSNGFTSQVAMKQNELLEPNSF
# Outline: as §1
# [6] = biological target: T5, EHF (Homo sapiens, UniProt Q9NZC4 1-300); conditions: protein: recombinant; tags: N-terminal GST; dsDNA, one strand shown
# T5 sequence: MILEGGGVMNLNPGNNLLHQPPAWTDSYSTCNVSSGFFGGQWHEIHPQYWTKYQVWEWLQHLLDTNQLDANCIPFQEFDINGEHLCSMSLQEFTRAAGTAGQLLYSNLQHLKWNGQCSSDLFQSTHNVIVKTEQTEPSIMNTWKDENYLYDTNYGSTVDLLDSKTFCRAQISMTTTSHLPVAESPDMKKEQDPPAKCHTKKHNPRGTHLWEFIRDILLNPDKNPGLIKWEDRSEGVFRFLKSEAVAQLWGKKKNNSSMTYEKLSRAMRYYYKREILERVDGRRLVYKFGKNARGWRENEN
# Outline: as §1
# [7] = biological target: SPI1 (Homo sapiens, UniProt P17947 1-270); conditions: protein: recombinant; tags: N-terminal GST; dsDNA, one strand shown
# Outline: as §1
# [8] = biological target: SPIB (Homo sapiens, UniProt Q01892 1-262); conditions: protein: recombinant; tags: N-terminal GST; dsDNA, one strand shown
# SPIB, sequence (Q01892 whole entry): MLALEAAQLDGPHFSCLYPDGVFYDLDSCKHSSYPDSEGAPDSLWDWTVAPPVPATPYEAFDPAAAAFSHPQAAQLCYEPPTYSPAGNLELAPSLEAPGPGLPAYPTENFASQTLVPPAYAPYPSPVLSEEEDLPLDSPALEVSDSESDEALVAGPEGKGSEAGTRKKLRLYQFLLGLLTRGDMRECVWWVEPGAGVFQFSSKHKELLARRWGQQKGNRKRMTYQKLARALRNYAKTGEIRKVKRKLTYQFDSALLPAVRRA
# Outline: as §1
# [9] = biological target: T6, ELK3 (Homo sapiens, UniProt P41970 1-407); conditions: protein: recombinant; tags: N-terminal GST; dsDNA, one strand shown
# T6 sequence: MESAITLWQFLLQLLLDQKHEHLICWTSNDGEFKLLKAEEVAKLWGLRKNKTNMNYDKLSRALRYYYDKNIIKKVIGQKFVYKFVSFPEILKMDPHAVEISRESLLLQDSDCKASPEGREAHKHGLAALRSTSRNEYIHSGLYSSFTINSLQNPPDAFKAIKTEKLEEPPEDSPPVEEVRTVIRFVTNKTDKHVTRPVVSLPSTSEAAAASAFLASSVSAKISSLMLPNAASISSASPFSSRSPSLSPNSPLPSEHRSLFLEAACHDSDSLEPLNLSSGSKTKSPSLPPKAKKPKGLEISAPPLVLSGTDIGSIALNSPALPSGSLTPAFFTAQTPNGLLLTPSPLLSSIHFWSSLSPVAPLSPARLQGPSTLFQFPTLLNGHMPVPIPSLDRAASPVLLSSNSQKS
# Outline: as §1
# [10] = biological target: T7, FEV (Homo sapiens, UniProt Q99581 1-238); conditions: protein: recombinant; tags: N-terminal GST; dsDNA, one strand shown
# T7 sequence: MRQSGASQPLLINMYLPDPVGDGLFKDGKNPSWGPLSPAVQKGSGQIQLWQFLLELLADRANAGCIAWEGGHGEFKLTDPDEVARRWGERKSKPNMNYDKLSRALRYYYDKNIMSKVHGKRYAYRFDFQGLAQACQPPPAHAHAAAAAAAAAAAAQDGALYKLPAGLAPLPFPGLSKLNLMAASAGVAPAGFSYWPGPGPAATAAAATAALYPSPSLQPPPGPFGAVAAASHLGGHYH
# Outline: as §1
# [11] = biological target: ETV5 (Homo sapiens, UniProt P41161 1-510); conditions: protein: recombinant; tags: N-terminal GST; dsDNA, one strand shown
# ETV5, sequence (P41161 whole entry): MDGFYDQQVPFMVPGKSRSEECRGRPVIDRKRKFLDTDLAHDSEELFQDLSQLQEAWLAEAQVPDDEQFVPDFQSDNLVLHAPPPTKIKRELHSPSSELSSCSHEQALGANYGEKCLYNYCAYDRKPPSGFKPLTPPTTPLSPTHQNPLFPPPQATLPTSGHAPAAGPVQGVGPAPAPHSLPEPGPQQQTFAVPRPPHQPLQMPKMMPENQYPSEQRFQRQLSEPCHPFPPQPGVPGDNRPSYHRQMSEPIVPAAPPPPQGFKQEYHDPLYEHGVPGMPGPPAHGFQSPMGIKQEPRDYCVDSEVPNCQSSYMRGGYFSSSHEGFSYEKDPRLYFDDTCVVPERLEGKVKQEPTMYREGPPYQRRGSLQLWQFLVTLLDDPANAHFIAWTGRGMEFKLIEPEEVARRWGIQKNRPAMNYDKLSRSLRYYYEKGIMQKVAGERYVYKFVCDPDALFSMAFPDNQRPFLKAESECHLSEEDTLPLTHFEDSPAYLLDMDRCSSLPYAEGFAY
# Outline: as §1
# [12] = biological target: HSF1 (Homo sapiens, UniProt Q00613 1-529); conditions: protein: recombinant; tags: N-terminal GST; chain copies: 3; dsDNA, one strand shown
# HSF1, sequence (Q00613 whole entry): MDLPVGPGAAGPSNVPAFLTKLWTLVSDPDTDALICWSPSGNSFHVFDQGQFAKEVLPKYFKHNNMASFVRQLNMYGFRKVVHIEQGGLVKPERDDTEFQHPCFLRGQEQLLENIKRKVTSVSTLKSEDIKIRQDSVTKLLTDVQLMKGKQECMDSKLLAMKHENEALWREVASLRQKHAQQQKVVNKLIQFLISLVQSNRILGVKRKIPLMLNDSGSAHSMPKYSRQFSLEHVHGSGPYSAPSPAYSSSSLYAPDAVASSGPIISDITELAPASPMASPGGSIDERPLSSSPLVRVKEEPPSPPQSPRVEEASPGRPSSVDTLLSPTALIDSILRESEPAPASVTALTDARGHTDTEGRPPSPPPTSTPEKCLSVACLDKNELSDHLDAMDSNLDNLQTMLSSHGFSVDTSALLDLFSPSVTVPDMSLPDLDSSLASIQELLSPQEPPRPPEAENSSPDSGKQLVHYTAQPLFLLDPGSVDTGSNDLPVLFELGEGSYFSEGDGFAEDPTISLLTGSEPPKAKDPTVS
# Outline: as §1
# [13] = biological target: T8, SPIC (Homo sapiens, UniProt Q8N5J4 1-248); conditions: protein: recombinant; tags: N-terminal GST; dsDNA, one strand shown
# T8 sequence: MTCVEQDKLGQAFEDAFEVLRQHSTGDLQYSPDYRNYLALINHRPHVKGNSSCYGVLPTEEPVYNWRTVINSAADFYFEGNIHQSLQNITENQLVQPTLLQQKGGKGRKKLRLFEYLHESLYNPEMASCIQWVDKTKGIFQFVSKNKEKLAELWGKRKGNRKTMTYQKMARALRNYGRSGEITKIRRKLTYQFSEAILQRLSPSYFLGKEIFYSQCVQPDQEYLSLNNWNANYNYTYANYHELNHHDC
# Outline: as §1
# [14] = biological target: ELF4 (Homo sapiens, UniProt Q99607 1-663); conditions: protein: recombinant; tags: N-terminal GST; dsDNA, one strand shown
# ELF4, sequence (Q99607 whole entry): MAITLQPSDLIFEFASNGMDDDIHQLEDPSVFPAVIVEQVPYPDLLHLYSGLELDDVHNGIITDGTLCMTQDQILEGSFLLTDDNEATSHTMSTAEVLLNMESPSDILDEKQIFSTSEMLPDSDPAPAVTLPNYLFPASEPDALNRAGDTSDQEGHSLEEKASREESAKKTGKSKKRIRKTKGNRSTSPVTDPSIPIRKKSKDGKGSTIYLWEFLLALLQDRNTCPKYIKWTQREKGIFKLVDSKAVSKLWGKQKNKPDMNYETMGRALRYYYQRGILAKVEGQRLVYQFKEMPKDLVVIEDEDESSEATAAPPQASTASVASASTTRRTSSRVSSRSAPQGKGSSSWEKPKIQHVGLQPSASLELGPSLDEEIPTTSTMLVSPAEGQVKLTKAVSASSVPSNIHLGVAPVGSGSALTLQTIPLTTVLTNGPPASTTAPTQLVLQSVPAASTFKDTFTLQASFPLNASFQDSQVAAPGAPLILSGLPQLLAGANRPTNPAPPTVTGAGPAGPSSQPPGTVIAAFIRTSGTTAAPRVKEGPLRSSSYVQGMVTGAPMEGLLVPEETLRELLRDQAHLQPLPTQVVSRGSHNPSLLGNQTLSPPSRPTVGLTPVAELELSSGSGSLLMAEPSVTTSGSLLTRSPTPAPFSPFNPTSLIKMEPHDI
# Outline: as §1
# [15] = biological target: T9, ELK4 (Homo sapiens, UniProt P28324-2 1-405); conditions: protein: recombinant; tags: N-terminal GST; dsDNA, one strand shown
# T9 sequence: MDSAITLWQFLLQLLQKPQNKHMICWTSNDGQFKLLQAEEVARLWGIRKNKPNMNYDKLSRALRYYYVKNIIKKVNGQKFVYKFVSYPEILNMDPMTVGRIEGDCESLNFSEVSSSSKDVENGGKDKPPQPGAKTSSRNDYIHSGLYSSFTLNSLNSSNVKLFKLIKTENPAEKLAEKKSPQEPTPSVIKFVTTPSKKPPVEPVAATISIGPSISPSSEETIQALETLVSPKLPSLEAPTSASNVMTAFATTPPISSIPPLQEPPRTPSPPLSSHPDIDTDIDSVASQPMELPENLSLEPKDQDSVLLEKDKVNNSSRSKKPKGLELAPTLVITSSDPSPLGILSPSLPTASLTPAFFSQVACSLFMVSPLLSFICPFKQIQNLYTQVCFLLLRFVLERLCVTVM
# Outline: as §1
# [16] = biological target: T10, ETV2 (Homo sapiens, UniProt O00321 1-342); conditions: protein: recombinant; tags: N-terminal GST; dsDNA, one strand shown
# T10 sequence: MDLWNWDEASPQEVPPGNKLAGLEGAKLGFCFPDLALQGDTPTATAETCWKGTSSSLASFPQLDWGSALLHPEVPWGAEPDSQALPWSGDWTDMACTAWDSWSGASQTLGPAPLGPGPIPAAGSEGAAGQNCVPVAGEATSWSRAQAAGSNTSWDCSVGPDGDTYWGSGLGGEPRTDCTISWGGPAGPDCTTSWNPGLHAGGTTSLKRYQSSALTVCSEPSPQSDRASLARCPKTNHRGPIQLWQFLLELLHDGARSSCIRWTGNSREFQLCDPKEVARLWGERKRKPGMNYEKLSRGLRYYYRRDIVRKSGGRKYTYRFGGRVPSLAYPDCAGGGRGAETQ
# Outline: as §1
# [17] = biological target: T11, ELF3 (Homo sapiens, UniProt P78545 1-371); conditions: protein: recombinant; tags: N-terminal GST; dsDNA, one strand shown
# T11 sequence: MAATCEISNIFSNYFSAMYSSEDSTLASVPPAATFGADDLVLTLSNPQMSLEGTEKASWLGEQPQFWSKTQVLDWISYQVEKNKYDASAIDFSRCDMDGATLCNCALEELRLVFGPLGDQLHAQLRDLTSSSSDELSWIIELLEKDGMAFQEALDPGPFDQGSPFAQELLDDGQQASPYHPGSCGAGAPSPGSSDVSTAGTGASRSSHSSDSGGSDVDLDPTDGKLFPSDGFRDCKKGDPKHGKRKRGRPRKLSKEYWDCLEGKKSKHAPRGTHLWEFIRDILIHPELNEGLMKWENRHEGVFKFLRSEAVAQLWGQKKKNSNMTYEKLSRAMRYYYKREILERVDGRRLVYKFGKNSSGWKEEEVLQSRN
# Outline: as §1
# [18] = biological target: CRX (Homo sapiens, UniProt O43186 1-299); conditions: protein: recombinant; tags: N-terminal GST; dsDNA, one strand shown
# CRX, sequence (O43186 whole entry): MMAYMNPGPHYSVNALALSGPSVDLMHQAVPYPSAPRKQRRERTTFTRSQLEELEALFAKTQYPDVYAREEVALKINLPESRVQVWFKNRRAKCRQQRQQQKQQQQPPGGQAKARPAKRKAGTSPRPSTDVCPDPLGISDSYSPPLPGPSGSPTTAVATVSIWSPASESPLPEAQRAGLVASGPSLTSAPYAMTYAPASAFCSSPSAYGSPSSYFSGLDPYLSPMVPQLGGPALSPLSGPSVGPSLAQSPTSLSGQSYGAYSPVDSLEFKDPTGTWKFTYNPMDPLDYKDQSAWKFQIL
# Outline: as §1
# [19] = biological target: ETV1 (Homo sapiens, UniProt P50549 1-477); conditions: protein: recombinant; tags: N-terminal GST; dsDNA, one strand shown
# ETV1, sequence (P50549 whole entry): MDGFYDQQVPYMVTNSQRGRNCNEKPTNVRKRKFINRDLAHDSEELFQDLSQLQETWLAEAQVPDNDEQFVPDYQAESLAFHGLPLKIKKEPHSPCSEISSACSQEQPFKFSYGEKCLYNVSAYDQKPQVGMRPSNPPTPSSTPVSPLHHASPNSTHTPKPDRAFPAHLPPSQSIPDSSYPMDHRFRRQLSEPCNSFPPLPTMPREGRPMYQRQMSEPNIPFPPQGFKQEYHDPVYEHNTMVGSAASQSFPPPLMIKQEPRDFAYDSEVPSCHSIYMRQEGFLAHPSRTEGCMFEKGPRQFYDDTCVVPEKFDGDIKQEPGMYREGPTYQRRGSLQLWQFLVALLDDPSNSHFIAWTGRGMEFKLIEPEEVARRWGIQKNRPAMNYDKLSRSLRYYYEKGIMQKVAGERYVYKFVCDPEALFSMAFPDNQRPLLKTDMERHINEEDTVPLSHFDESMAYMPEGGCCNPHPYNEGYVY
# Outline: as §1
sequence,measurement,setting,value
AATTCA,binding signal,[1],"1.29 fold enrichment (6-mer frequency, TF over GST control)"
same,binding signal,[2],"1.23 fold enrichment (6-mer frequency, TF over GST control)"
same,binding signal,[3],"1.35 fold enrichment (6-mer frequency, TF over GST control)"
same,binding signal,[4],"1.33 fold enrichment (6-mer frequency, TF over GST control)"
same,binding signal,[5],"1.31 fold enrichment (6-mer frequency, TF over GST control)"
same,binding signal,[6],"1.27 fold enrichment (6-mer frequency, TF over GST control)"
same,binding signal,[7],"1.29 fold enrichment (6-mer frequency, TF over GST control)"
same,binding signal,[8],"1.33 fold enrichment (6-mer frequency, TF over GST control)"
same,binding signal,[9],"1.47 fold enrichment (6-mer frequency, TF over GST control)"
same,binding signal,[10],"1.24 fold enrichment (6-mer frequency, TF over GST control)"
same,binding signal,[11],"1.34 fold enrichment (6-mer frequency, TF over GST control)"
same,binding signal,[12],"1.34 fold enrichment (6-mer frequency, TF over GST control)"
same,binding signal,[13],"1.32 fold enrichment (6-mer frequency, TF over GST control)"
same,binding signal,[14],"1.33 fold enrichment (6-mer frequency, TF over GST control)"
same,binding signal,[15],"1.26 fold enrichment (6-mer frequency, TF over GST control)"
same,binding signal,[16],"1.36 fold enrichment (6-mer frequency, TF over GST control)"
same,binding signal,[17],"1.35 fold enrichment (6-mer frequency, TF over GST control)"
same,binding signal,[18],"1.39 fold enrichment (6-mer frequency, TF over GST control)"
same,binding signal,[19],"1.23 fold enrichment (6-mer frequency, TF over GST control)"
